Source: PubChem (National Center for Advancing Translational Sciences (NCATS))
Cruzain inh noDet = cruzain (T. cruzi) inhibition without detergent | purified cruzain, Z-FR-AMC fluorescence, no detergent | Potency, µM, most hits filed as inhibitors | actives 2.3% (n = 200,000); also: nearly all actives have a fitted effect of over 40% in size
Target sequence (P25779 123-467 limits assumed): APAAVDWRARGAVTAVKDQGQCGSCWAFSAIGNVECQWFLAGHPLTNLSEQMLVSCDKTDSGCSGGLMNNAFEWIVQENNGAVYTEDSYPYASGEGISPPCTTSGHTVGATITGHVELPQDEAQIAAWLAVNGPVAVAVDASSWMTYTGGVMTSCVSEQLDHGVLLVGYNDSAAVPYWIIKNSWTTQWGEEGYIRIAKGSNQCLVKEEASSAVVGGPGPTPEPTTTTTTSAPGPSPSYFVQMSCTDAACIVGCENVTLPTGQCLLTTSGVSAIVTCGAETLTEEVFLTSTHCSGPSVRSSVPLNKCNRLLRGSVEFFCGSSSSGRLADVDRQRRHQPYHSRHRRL
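Purified cruzain at 1.5 nM, pre-incubated 15 min with compound at room temperature in 100 mM sodium acetate pH 5.5, 5 mM DTT, 0.00005% Triton X-100. Reaction started with 2 uM Z-FR-AMC; AMC fluorescence increase over 60 s gives rate.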
Cruzain inh Det = inhibitors of Trypanosoma cruzi cruzain with detergent; P25779; purified cruzain, Z-FR-AMC fluorescence, 0.01% Triton; Potency, µM, actives largely listed as inhibitors; actives 0.43% (n = 200,000); also: nearly all actives have a fitted effect of over 40% in size
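Cysteine protease activity tested under reducing, mildly acidic conditions (100 mM sodium acetate pH 5.5, 5 mM DTT) plus 0.01% Triton X-100. Cruzain 1.5 nM; substrate Z-FR-AMC 2 uM; 15 min compound preincubation at room temperature.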
Papain inh = blocks papain protease activity, flagging nonselective cruzain hits. purified papain, Z-FR-AMC fluorescence cleavage. shares compounds with Cruzain inh Det. AID 2161. actives 41% (n = 410). Potency, µM, usual class: inhibitors; also: nearly all actives have a fitted effect of over 35% in size
Target sequence (P00784 whole entry, looked up): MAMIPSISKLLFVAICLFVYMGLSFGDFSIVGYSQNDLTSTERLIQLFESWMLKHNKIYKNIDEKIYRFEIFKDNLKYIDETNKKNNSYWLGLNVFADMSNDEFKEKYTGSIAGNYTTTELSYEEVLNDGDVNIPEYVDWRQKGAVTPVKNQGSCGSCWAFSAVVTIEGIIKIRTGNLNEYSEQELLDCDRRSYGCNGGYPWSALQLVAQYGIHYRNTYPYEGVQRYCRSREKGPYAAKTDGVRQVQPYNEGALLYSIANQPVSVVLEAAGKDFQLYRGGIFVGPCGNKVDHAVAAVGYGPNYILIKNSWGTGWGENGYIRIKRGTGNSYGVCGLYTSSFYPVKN
Of the large screens only hits and unclear results are named; the others gave an inactive call (follow-up assays come after a bar, where shown). An excerpt weighted towards active compounds, which were near 2.6% of everything screened. Calls follow the shape of the dose curve; as a rule, active = well fitted curve in the direction sought with a large enough effect; inconclusive = small, poorly fitted or top-dose-only effect, or another doubt; inactive = no such curve, though single readings can be large; an effect the other way counts as inactive or inconclusive.

Cc1[nH]c2ccccc2c1C(c1ccccc1)c1ccc(Cl)s1 (configuration not stated)	Cruzain inh noDet inconclusive
COc1ccccc1OCc1nnc(SCC(=O)Nc2ccc(C)cc2)n1C	none
O=C(CC1C(=O)N(c2ccc(F)cc2)C(=O)N1Cc1cccnc1)Nc1ccc(F)cc1 (configuration not stated)	none
Cc1cccc(-c2nnn3c2nc(NCCc2ccc(S(N)(=O)=O)cc2)c2ccccc23)c1	Cruzain inh noDet inconclusive
CCc1cc2c(N=Nc3c(O)[nH]c4ccccc34)ncnc2s1	none
Cc1ccc(-c2cc(N)n3nc(-c4ccc(C)cc4)cc3n2)cc1	Cruzain inh noDet inconclusive
COc1cc(OC)c(-c2nn3c(-c4cc(C)[nH]n4)nnc3s2)cc1OC	none (no result: Cruzain inh noDet, Cruzain inh Det) | Papain inh inactive
COc1cc(OC)c(-c2nn3c(-c4n[nH]c5c4CCC5)nnc3s2)cc1OC	none (no result: Cruzain inh noDet, Cruzain inh Det) | Papain inh inactive
S=C(Nc1ccccc1)Nc1nc2ccccc2n1CCOc1ccccc1	Cruzain inh noDet 10µM
O=C(COC(=O)[C@H](Cc1ccccc1)NC(=O)c1ccco1)NC(c1ccccc1)c1ccccc1	none
CCCCNc1nc(C#N)nc(Nc2ccccc2)n1	none (no result: Cruzain inh noDet, Cruzain inh Det) | Papain inh 1µM
Cc1ccc(C(=O)N2CCN(c3ccc(NC(=O)CSc4ccc(Cl)cc4)cc3)CC2)cc1	none
c1ccc(N2CCN(c3nc4cc5c(cc4s3)OCO5)CC2)cc1	Cruzain inh noDet 12.6µM
Cc1csc(NC(=O)CSc2nsc(SCC(=O)Nc3nc(C)cs3)c2C#N)n1	Cruzain inh noDet inconclusive
O=C(COc1ccccc1)N(Cc1ccccc1)c1nc(-c2ccccc2)cs1	Cruzain inh noDet inconclusive
O=C(CNC(=O)c1ccccc1)N[C@H](C(=O)Nc1cc(C(F)(F)F)ccc1Cl)c1ccccc1	none (no result: Cruzain inh noDet, Cruzain inh Det) | Papain inh inactive
O=C(NC(=S)Nc1nc(-c2cccc3ccccc23)cs1)c1cc2ccccc2o1	Cruzain inh noDet 2.5µM | Papain inh inactive
O=C(Nc1nc(-c2ccc(S(=O)(=O)N3CCCCCC3)cc2)cs1)c1cccs1	Cruzain inh noDet 3.2µM | Papain inh inactive
CC1CCN(S(=O)(=O)c2ccc3c(c2)N(CC(=O)N2CCN(c4ccccc4)CC2)C(=O)CO3)CC1	Cruzain inh noDet inconclusive
COC(=O)c1c(NC(=O)c2c(C)noc2C)sc2c1CCCCCC2	none
COc1ccc(-c2cc(C(F)(F)F)n3nc(C(=O)Nc4ccccc4SC)cc3n2)cc1OC	none
CCOc1ccc(-c2csc(NC(=O)c3ccc(S(=O)(=O)N4CCc5ccccc5C4)cc3)n2)cc1	Cruzain inh noDet 4µM | Papain inh inactive
Cc1nc2cc(-c3ccccc3)nn2c(C)c1CCC(=O)N1CCN(c2ccc(F)cc2)CC1	none
CCC/C=C(\CCC)C(NS(=O)(=O)c1ccc(C(F)(F)F)cc1)c1ccc(-c2ccccc2)cc1 (configuration not stated)	none
CCS(=O)(=O)c1c(Nc2ccc(F)c(Cl)c2)sc(C(=O)c2ccccc2)c1N	none
CC(C)(C)c1ccc(S(=O)(=O)c2cnc(SCC(=O)Nc3ccc(F)c(Cl)c3)[nH]c2=O)cc1	Cruzain inh Det 20µM | Papain inh 2.8µM
CCOc1cc(CNC(=O)c2ccc(NC(=O)c3nsc4ccccc34)cc2)ccc1OC	Cruzain inh noDet inconclusive
O=C(NCc1ccc2c(c1)OCO2)c1ccc2c(c1)N(Cc1cccc(Cl)c1)C(=O)c1ccccc1S2	Cruzain inh noDet 13µM | Papain inh inactive
Cc1c(Cl)cccc1NC(=O)NCCOCCn1c(=O)oc2ccccc21	none
O=C1c2[nH]nc(-c3ccccc3)c2C(c2ccccc2)N1c1cccc(C(F)(F)F)c1 (configuration not stated)	Cruzain inh noDet inconclusive
CCOC(=O)c1c(S(=O)(=O)N2CCCC(C(=O)Nc3ccc(OCC)cc3)C2)c(C)n(C)c1C (configuration not stated)	none
O=C(Nc1nc(-c2ccc(S(=O)(=O)N3CCCC3)cc2)cs1)c1cccs1	none
COc1cccc(-c2nn(C)c3sc(C(=O)N4CCN(c5cccc(C)c5)C(C)C4)cc23)c1 (configuration not stated)	none
Cc1ccc(OCC(=O)Nc2ccc(S(=O)(=O)N(Cc3ccccc3)c3ccccc3)cc2)cc1	Cruzain inh noDet 7.9µM
CCCn1c(SCC(=O)N2CC(=O)Nc3ccccc32)nc2ccccc21	Cruzain inh Det 13µM | Papain inh inactive
Cc1cc(C(=O)CN2C(=O)NC3(CCCc4ccccc43)C2=O)c(C)n1Cc1ccccc1 (configuration not stated)	Cruzain inh noDet 25µM
CCn1nc(C)c(CCN(C)C(=O)Nc2cc(OC)c(OC)c(OC)c2)c1C	none
CC1CCN(c2ccc(/C=C(\C#N)c3nn(-c4ccccc4)c(N)c3C#N)cc2[N+](=O)[O-])CC1	none
COc1ccc(CNC(=O)Cc2coc3ccc(C)cc23)cc1	none
CCOc1ccc(-n2c(=O)c3c(C)c(C)sc3n(Cc3c(F)cccc3Cl)c2=O)cc1	none
CCN(CCCNC(=O)c1cc2cc3ccc(OC)cc3nc2s1)c1cccc(C)c1	Cruzain inh noDet inconclusive
COc1cccc(C(=O)COc2ccc3c(C)c(Cc4ccccc4)c(=O)oc3c2C)c1	Cruzain inh noDet inconclusive
N#Cc1nc(NCCCCO)nc(Nc2ccccc2)n1	none (no result: Cruzain inh noDet, Cruzain inh Det) | Papain inh 2.2µM
CC(=O)C1=C(c2ccc(F)cc2)N(C(C)=O)n2c(nnc2C2CCCCC2)S1	none
CCc1ccccc1NC(=O)COc1ccc2c(=O)c(Oc3cc(C)ccc3C)coc2c1	Cruzain inh noDet inconclusive
O=C(NCC1CC1)c1ccc2nc(-c3ccoc3)c(-c3ccoc3)nc2c1	none (no result: Cruzain inh noDet, Cruzain inh Det) | Papain inh inactive
CCC(Sc1nc2nccnc2c(=O)n1Cc1ccc(F)cc1)C(=O)NC1CCCCC1 (configuration not stated)	none
O=C(OCN1C(=O)c2ccccc2C1=O)C1CCCCC1	none
O=S1(=O)c2ccccc2N=NN1Cc1ccc(Cl)c(Cl)c1	Cruzain inh noDet inconclusive, Cruzain inh Det 22µM | Papain inh inactive
CCCc1nnc(NC(=O)C(CC)Sc2nnc3c4ccccc4n(C)c3n2)s1 (configuration not stated)	none
Cc1ccc(-c2[nH]c3c(c2-c2c(-n4cccc4)n(C)c(=O)[nH]c2=O)c(=O)[nH]c(=O)n3C)cc1	none
O=C(COc1ccc(F)cc1)NCCc1nc2ccccc2[nH]1	Cruzain inh Det 1.6µM | Papain inh 3.5µM
CCCCn1c(=O)c(C(=O)c2ccccc2)nc2ccccc21	none
C[C@@H]1CCCN(CP(=O)(c2ccccc2)c2ccccc2)C1	none
O=C(NC1(C(F)(F)F)NC(=O)N(CCc2ccccc2)C1=O)c1ccccc1F (configuration not stated)	none
CCC(Cc1ccccc1)NC(=O)c1ccc2nc(N3CCC(C)CC3)sc2c1 (configuration not stated)	none
CCS(=O)(=O)c1cccc(C(=O)N2CCN(c3nc4c(C)ccc(Cl)c4s3)CC2)c1	Cruzain inh noDet inconclusive, Cruzain inh Det 7.9µM | Papain inh inactive
CSc1ccc(CCNS(=O)(=O)c2cc(-c3cc(C)no3)ccc2C)cc1	none
Cc1ccc(-n2c(C)cc(C(=O)C(=O)Nc3ccccc3)c2C)c(C)c1	none
O=[N+]([O-])c1cc(S(=O)(=O)N2CCCC2)ccc1NN=C1CCCCC1	none
